Here are results for six molecules from PubChem BioAssay AID504386 (National Center for Advancing Translational Sciences (NCATS), 2011).

Inconclusive results are not listed. A call without a number means that no potency is given here. Activity calls are given as the source filed them. The call rests on the fitted dose curve; in most records, active means well fitted curve in the direction sought with a large enough effect; inconclusive means small, poorly fitted or top-dose-only effect, or another doubt; inactive means no such curve, though single readings can be large or run the other way.

The assay deals with Runt-related transcription factor 1 (Homo sapiens) + Core-binding factor subunit beta (Homo sapiens) (UniProt Q01196+Q13951). Description: qHTS Assay for Compounds Blocking the Interaction Between CBF-beta and RUNX1 for the Treatment of Acute Myeloid Leukemia: SAR for Probe. The source says:
NIH Chemical Genomics Center [NCGC] NIH Molecular Libraries Probe Production centers Network [MLPCN] MLPCN Grant: X01MH083259-01 Assay Submitter (PI): Paul Liu NCGC Assay Overview: Core Binding Factor (CBF) abnormalities are associated with 20-25% of all acute myeloid leukemias (AML), of which 5-10% are further sub classified as acute myelomonocytic leukemia with eosinophilia, also known as M4Eo in the FAB classification scheme. This subtype of leukemia is usually associated with chromosome 16 inversion (p13:q22). Chromosome 16 inversion results in formation of the fusion oncogene CBFB-MYH11, which encodes the fusion protein CBF-beta-SMMHC. […] It has been hypothesized that the interference of CBF-beta and RUNX1 binding could have therapeutic implications for patients with CBF mediated leukemias. We developed a CBF-beta and RUNX1 binding assay in AlphaScreenTM format and optimized it for high throughput screening to search for inhibitors. The goal of this project is to screen MLPCN's compound collection (MLSMR) for identifying the inhibitors of the interaction between CBF-beta and RUNX1 proteins as research probes. If these probes work well in the animal models, the ultimate goal of this project is to development a new drug treatment for this disease. This assay can not be used to assess how apparent inhibitors interfere with protein binding, and whether inhibitors specifically bind to either protein. Disruption of this protein-protein interaction, through any mechanism, is the intended target activity. The present data set was run to confirm the activity of analogs to the probe in the primary screening assay.
NCGC Assay Protocol Summary: Step, Parameter, Description (1) Reagent, 3 uL CBFb-His/RUNX1-biotin mix incubated together for 20 minutes at room temperature (30 nM each) (2) Compound or control, 23 nL compound stock solution (3) Incubation, 15 minutes at Room temperature (4) Reagent, 1 uL 50 ng each of beads (Nickel beads and streptavidin beads) (5) Incubation, 90 minutes at Room temperature (6) Detection, […], Envision reader in AlphaScreenTM mode Keywords: MLSMR, MLPCN, NIH Roadmap, qHTS, NCGC, Core binding factor, CBF, CBF-beta, Acute myeloid leukemia
(qHTS replaces the single test concentration by a dilution series.)

Sequence of Runt-related transcription factor 1 (Homo sapiens) + Core-binding factor subunit beta (Homo sapiens) (Q01196 whole entry, looked up, the tested form may be a part): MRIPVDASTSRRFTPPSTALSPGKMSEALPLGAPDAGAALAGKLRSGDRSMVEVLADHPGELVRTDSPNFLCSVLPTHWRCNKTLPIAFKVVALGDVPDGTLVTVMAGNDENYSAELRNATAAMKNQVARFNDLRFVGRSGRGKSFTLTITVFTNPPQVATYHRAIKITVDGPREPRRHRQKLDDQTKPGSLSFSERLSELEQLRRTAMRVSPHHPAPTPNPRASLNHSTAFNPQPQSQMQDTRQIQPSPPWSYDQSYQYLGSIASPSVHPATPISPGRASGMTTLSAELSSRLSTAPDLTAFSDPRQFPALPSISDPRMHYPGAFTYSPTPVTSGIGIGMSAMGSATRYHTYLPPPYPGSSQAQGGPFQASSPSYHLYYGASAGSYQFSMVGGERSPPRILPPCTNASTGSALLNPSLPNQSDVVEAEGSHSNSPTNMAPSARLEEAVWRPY
Sequence of Runt-related transcription factor 1 (Homo sapiens) + Core-binding factor subunit beta (Homo sapiens) (Q13951 whole entry, looked up, the tested form may be a part): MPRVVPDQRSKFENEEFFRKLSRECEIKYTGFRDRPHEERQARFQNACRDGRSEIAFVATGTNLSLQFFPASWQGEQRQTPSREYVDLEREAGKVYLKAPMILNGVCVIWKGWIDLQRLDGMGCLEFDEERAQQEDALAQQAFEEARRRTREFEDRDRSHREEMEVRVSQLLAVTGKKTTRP

With `NCCCC[C@H](N)C(=O)Nc1ccc(Cl)cc1C(=O)c1ccc[nH]1`, the Potency result was “inactive”.

On to `NCCC(=O)Nc1ccc(Cl)cc1C(=O)c1ccc[nH]1`, for which the Potency entry was “inactive”.

Consider `CC(C)[C@H](N)C(=O)Nc1ccc(Cl)cc1C(=O)c1ccc[nH]1`, for which the Potency entry is “inactive”.

Consider `NCC(=O)Nc1ccc(Cl)cc1C(=O)c1ccc[nH]1`, for which the Potency was 29.6 µM (active).

Take `CCC(=O)Nc1ccc(Cl)cc1C(=O)c1ccc[nH]1`: the Potency result was “inactive”.

For the molecule `C[C@H](N)C(=O)Nc1ccc(Cl)cc1C(=O)c1ccc[nH]1`, the Potency result was “inactive”.
